# Results filed as inconclusive are left out. Active and inactive are the calls of the source.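 Rule for the calls, unless noted: active = normalized viability below 100% at a tested concentration; inactive = the rest.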
# Key:
# [1] = growth inhibition of DIPG glioma cells, dose response, cell-based, SU-DIPG-XVII, MIPE5.0, CellTiter-Glo, qHTS (AID 1347060; cut-off not given, nearly all actives have AC50 up to about 26 µM); details: SU-DIPG-XVII viability, CellTiter-Glo ATP luminescence
# [2] = growth inhibition of DIPG glioma cells, dose response, cell-based, JHH-DIPG-1, MIPE4.0, CellTiter-Glo, qHTS (AID 1347062; cut-off not given, nearly all actives have AC50 up to about 27 µM); details: JHH-DIPG-1 viability, CellTiter-Glo ATP luminescence
# [3] = growth inhibition of DIPG glioma cells, dose response, cell-based, SU-DIPG-IV, MIPE4.0, CellTiter-Glo, qHTS (AID 1347063; cut-off not given, nearly all actives have AC50 up to about 30 µM;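 note: compound exposure lasted 48 hours before the viability readout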); details: SU-DIPG-IV viability, CellTiter-Glo ATP luminescence
# [4] = viability loss in pontine glioma line – cell-based, SU-DIPG-XXV, MIPE5.0, CellTiter-Glo, qHTS, dose response (AID 1347065; cut-off not given, nearly all actives have AC50 up to about 26 µM;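 note: cells exposed to compound for 48 hours before ATP readout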); details: CellTiter-Glo ATP luminescence
# [5] = SU-DIPG-VI glioma cell viability, MIPE4.0 library, CellTiter-Glo luminescence, qHTS (AID 1347066; cut-off not given, nearly all actives have AC50 up to about 30 µM;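 note: cells exposed to compound for 48 hours before readout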); details: CellTiter-Glo ATP luminescence
# [6] = JHH-DIPG-1 glioma cell viability, MIPE5.0 library, CellTiter-Glo luminescence, qHTS (AID 1347067; cut-off not given, nearly all actives have AC50 up to about 26 µM;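 note: cells exposed to compound for 48 hours before readout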); details: JHH-DIPG-1 glioma viability, CellTiter-Glo ATP luminescence
# [7] = SU-DIPG-XXV glioma cell viability, MIPE5.0 library, qHTS (AID 1347068; cut-off not given, nearly all actives have IC50 up to about 30 µM)
# [8] = sensitizers of A549 cells to miR-34 induction, primary screen, imaging, A549 dox-inducible miR-34, nuclei and caspase counts (AID 1347080;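 active = compounds whose cell count with miR-34 switched on is under 0.7 times the count with it off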); details: A549 miR-34 inducible, Hoechst nuclei count, 48 h
# [9] = modifiers of HSF1 nuclear foci, imaging, Selleck Cancer Library (AID 1347162; in the data active = plate-normalised HSF1 focus index below about 0.46); details: human cells, at 10 µM; SSMD: measured here: HSF1 foci SSMD mean; cell count: measured here: cell number; plate-normalised HSF1 focus index: stronger effect = lower value
# [10] = survival rescue of mitochondrial mutant cells in low glucose, primary screen, MELAS cybrids, Rieske KO mouse fibroblasts, CellTiter-Glo (AID 1508586;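 active = mean z-score across replicates of 1.96 or higher in either the MELAS or the Rieske mutant cell line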;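 note: z relative to plate mean and SD of compound and empty wells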)
# [11] = ovarian cancer cell viability with rucaparib, profiling panel, oncology-focused library, rucaparib conditional (AID 1508598); details: patient-derived ovarian cancer cells, CellTiter-Glo viability, 144 h, stronger effect = lower value
structure (smiles),measurement,setting,value
CNC(=O)c1ccc(N2C(=S)N(c3ccc(C#N)c(C(F)(F)F)c3)C(=O)C2(C)C)cc1F,outcome,[1],inactive
same,outcome,[2],inactive
same,outcome,[3],inactive
same,outcome,[4],inactive
same,outcome,[5],inactive
same,outcome,[6],inactive
same,outcome,[7],inactive
same,fold change,"[8]; stronger effect = lower value, cell number ratio, induced over uninduced",0.873 (inactive)
same,fold change,[8]; measured here: relative caspase fold change +Dox/-Dox,1.28
same,cell count,"[8]; measured here: total cells with miR-34 induction, stronger effect = lower value",7300
same,cell count,[8]; measured here: total cells without miR-34 induction,8360
same,SSMD,[9],0.472
same,cell count,[9],6500
same,plate-normalised HSF1 focus index,[9],1.02 (inactive)
same,z-score,"[10]; MELAS cybrid survival, CellTiter-Glo 48 h, stronger effect = higher value",-0.357 (inactive)
same,z-score,"[10]; Rieske KO mouse fibroblast survival, CellTiter-Glo 72 h",0.602
same,viability,"[11]; at 0.000305 µM, OCI-C5x cells, with rucaparib 10 µM, 100% = cells with rucaparib alone",110% (inactive)
same,viability,"[11]; at 0.000305 µM, OCI-C5x cells, without rucaparib",85.9% (active)
same,viability,"[11]; at 0.000305 µM, OCI-P5x cells, with rucaparib 20 µM, 100% = cells with rucaparib alone",81% (active)
same,viability,"[11]; at 0.000305 µM, OCI-P5x cells, without rucaparib",76.7% (active)
same,viability,"[11]; at 0.00122 µM, OCI-C5x cells, with rucaparib 10 µM, 100% = cells with rucaparib alone",110% (inactive)
same,viability,"[11]; at 0.00122 µM, OCI-C5x cells, without rucaparib",93.5% (active)
same,viability,"[11]; at 0.00122 µM, OCI-P5x cells, with rucaparib 20 µM, 100% = cells with rucaparib alone",91.6% (active)
same,viability,"[11]; at 0.00122 µM, OCI-P5x cells, without rucaparib",82% (active)
same,viability,"[11]; at 0.00488 µM, OCI-C5x cells, with rucaparib 10 µM, 100% = cells with rucaparib alone",110% (inactive)
same,viability,"[11]; at 0.00488 µM, OCI-C5x cells, without rucaparib",91.5% (active)
same,viability,"[11]; at 0.00488 µM, OCI-P5x cells, with rucaparib 20 µM, 100% = cells with rucaparib alone",90.9% (active)
same,viability,"[11]; at 0.00488 µM, OCI-P5x cells, without rucaparib",85% (active)
same,viability,"[11]; at 0.0195 µM, OCI-C5x cells, with rucaparib 10 µM, 100% = cells with rucaparib alone",113% (inactive)
same,viability,"[11]; at 0.0195 µM, OCI-C5x cells, without rucaparib",95.6% (active)
same,viability,"[11]; at 0.0195 µM, OCI-P5x cells, with rucaparib 20 µM, 100% = cells with rucaparib alone",92.4% (active)
same,viability,"[11]; at 0.0195 µM, OCI-P5x cells, without rucaparib",87.7% (active)
same,viability,"[11]; at 0.0781 µM, OCI-C5x cells, with rucaparib 10 µM, 100% = cells with rucaparib alone",108% (inactive)
same,viability,"[11]; at 0.0781 µM, OCI-C5x cells, without rucaparib",102% (inactive)
same,viability,"[11]; at 0.0781 µM, OCI-P5x cells, with rucaparib 20 µM, 100% = cells with rucaparib alone",94.7% (active)
same,viability,"[11]; at 0.0781 µM, OCI-P5x cells, without rucaparib",85.3% (active)
same,viability,"[11]; at 0.313 µM, OCI-C5x cells, with rucaparib 10 µM, 100% = cells with rucaparib alone",108% (inactive)
same,viability,"[11]; at 0.313 µM, OCI-C5x cells, without rucaparib",96.4% (active)
same,viability,"[11]; at 0.313 µM, OCI-P5x cells, with rucaparib 20 µM, 100% = cells with rucaparib alone",102% (inactive)
same,viability,"[11]; at 0.313 µM, OCI-P5x cells, without rucaparib",94.4% (active)
same,viability,"[11]; at 1.25 µM, OCI-C5x cells, with rucaparib 10 µM, 100% = cells with rucaparib alone",117% (inactive)
same,viability,"[11]; at 1.25 µM, OCI-C5x cells, without rucaparib",104% (inactive)
same,viability,"[11]; at 1.25 µM, OCI-P5x cells, with rucaparib 20 µM, 100% = cells with rucaparib alone",102% (inactive)
same,viability,"[11]; at 1.25 µM, OCI-P5x cells, without rucaparib",95.6% (active)
same,viability,"[11]; at 5 µM, OCI-C5x cells, with rucaparib 10 µM, 100% = cells with rucaparib alone",127% (inactive)
same,viability,"[11]; at 5 µM, OCI-C5x cells, without rucaparib",108% (inactive)
same,viability,"[11]; at 5 µM, OCI-P5x cells, with rucaparib 20 µM, 100% = cells with rucaparib alone",97.6% (active)
same,viability,"[11]; at 5 µM, OCI-P5x cells, without rucaparib",93.9% (active)

# Source: PubChem BioAssay
